# Assay outcomes deposited in PubChem by National Center for Advancing Translational Sciences (NCATS).
# ELG1 repair inh – ELG1-dependent DNA repair inhibition. 330,000 compounds, 2.3% hits. Potency, µM (top dose mostly 46.1 µM), without a hit: top-dose activity change, negative = inhibition, usual class: inhibitors. HEK293T ELG1-luciferase reporter, luminescence, 16 h; DNA damage induced by 5-fluorouridine; note: % is set by controls: 0 for no effect and ±100 for the full control effect; nearly all actives have a fitted effect of over 55% in size
#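 Quantitative HTS, concentration-response format. 2,000 cells/well co-treated with 5-fluorouridine and compound, 16 hr in 5% CO2 at 37 °C; ONE-Glo luminescence read after 30 min.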
# ELG1 genotoxic – induces genotoxicity in HEK293T cells with luciferase-tagged ELG1 | HEK293T ELG1-luciferase reporter, luminescence, 16 h | AID 504466 | Potency, µM (top dose mostly 46 µM), for inactives: at the highest dose activity change, positive = activation, hits mostly activators | 330,000 compounds, 1.3% hits; note: % of control where 0% means no effect; nearly all actives have a fitted effect of over 60% in size
#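 DMSO vehicle served as control against compound-treated ELG1-luciferase HEK293T cells; exposure lasted 16 hr at 37 °C and 5% CO2, followed by ONE-Glo luminescence detection after 30 min.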
# SMN2 splice up – enhancers of SMN2 splice variant expression. AID 1458. Potency, µM (titrated, usually from 46.1 µM), for the others: at the top dose activity change, positive = activation, actives largely listed as activators. 210,000 compounds, 2.8% hits. HEK293 SMN2-luciferase splicing reporter, luminescence, 30-36 h; note: % of control where 0% means no effect; nearly all actives have a fitted effect of over 55% in size
#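 qHTS luciferase splicing reporter: luminescence rises when SMN2 exon 7 is included in transfected HEK293 cells. Compound exposure lasted 30-36 h at 37C, with 4.5 mM final sodium butyrate as control, followed by a ONE-Glo read.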
# NPC1 prom act – activators of NPC1 promoter; Potency, µM (highest dose often 9.22 µM), without a hit: top-dose activation, usual class: activators; AID 485313; 320,000 compounds, 2.4% hits; Huh7 NPC1 promoter luciferase reporter, 24 h; note: % of control where 0% means no effect; nearly all actives have a fitted effect of over 60% in size
#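 Stable NPC1-promoter luciferase Huh7 line; cpd (DMSO) 24 h, 37 °C, 5% CO2; Amplite luciferase reagent 10 min RT; luminescence readout. qHTS format.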
# Rab9 prom act – activates the Rab9 promoter; Potency, µM (highest dose often 9.22 µM), inactives show at the highest dose activation, negative = inhibition, hits mostly activators; 320,000 compounds, 2.8% hits; Huh7 Rab9 promoter-luciferase reporter, luminescence, 24 h; note: % of control where 0% means no effect; nearly all actives have a fitted effect of over 60% in size
#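 Luminescence from Amplite-detected luciferase (10 minutes, ambient) reports Rab9 promoter activation. Before that, stable Rab9-luciferase Huh7 cells (1500/well, reduced-serum OP-MEM I plus 10% FBS) were exposed to compound for 24 hours at 37C.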
# FLuc counter – counter-screen for miR-21 project: firefly luciferase inhibitors or activators. Potency, µM (highest dose often 57.5 µM), for the others: at the top dose activity change, negative = inhibition, actives largely listed as inhibitors. purified FLuc, Km substrates, luminescence inhibition. 360,000 compounds, 6.9% hits. AID 588342;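 note: plate controls were vehicle for no effect and reference inhibitor for full effect; nearly all actives have a fitted effect of over 55% in size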
# Target sequence (P08659 whole entry, looked up): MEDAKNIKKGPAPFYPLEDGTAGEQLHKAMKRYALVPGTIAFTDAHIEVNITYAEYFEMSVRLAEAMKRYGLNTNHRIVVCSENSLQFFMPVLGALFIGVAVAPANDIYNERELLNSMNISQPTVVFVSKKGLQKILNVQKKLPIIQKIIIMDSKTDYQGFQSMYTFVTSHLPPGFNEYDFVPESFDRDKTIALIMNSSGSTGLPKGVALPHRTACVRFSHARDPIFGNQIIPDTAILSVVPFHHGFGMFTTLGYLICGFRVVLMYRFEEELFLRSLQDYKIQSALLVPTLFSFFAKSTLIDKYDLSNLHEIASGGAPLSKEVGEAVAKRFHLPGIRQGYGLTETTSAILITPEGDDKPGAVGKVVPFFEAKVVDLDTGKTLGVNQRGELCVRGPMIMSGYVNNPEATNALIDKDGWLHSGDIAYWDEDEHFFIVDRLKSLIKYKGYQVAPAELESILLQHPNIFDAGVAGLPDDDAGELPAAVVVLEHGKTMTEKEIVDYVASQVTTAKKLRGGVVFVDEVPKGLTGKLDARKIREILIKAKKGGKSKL
#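 Biochemical qHTS of compounds, final roughly 60 µM downward over six points, against 10 nM purified firefly luciferase using Km concentrations of substrates (10 uM D-luciferin, 10 uM ATP) in Tris acetate pH 7.5 buffer; luminescence output.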
# Active calls of the source: *; ? = inconclusive; . = no result given; [ ] = remark or other dose. Compounds with a hit are over-represented: about 9.3% of the library has one in this group of screens. Calls come from the whole dose curve; as a rule, active = well fitted curve in the direction sought with a large enough effect; inconclusive = small, poorly fitted or top-dose-only effect, or another doubt; inactive = no such curve, though single readings can be large; an effect the other way counts as inactive or inconclusive. Potency is the fitted concentration of half-maximal effect.
SMILES,ELG1 repair inh,ELG1 genotoxic,SMN2 splice up,NPC1 prom act,Rab9 prom act,FLuc counter
Cc1cccc(NC(=O)c2cnn3c2NC(=C2CC2)C=C3C(F)F)n1,.,.,.,.,.,4%
COc1cc(NS(=O)(=O)c2c(C(=O)N3CCCCC3)c(C)n(C)c2C)cc(OC)c1OC,.,.,.,.,.,0%
Brc1ccc2ncnc(Nc3ccc(N4CCOCC4)cc3)c2c1,6.5µM*,-11%,-23%,27%,2%,?
CN(C)c1cccc(C(=O)NNC(=S)NC2CCCC2)c1,3%,2%,22%,21%,28%,?
CCCCCCNCC1OCc2ccccc2CO1,2%,2%,-12%,1%,-7%,6%
Cc1ccc(C(=O)Nc2nnc(-c3ccncc3)o2)cc1,19%,10%,-59%,21%,?,?
O=C(c1ccc(-c2ccccc2)cc1)N1CCCC1,?,?,-2%,1%,11%,?
COc1ccc(Cl)cc1C(=O)Nc1nc2ccccc2[nH]1,?,?,.,?,?,0.085µM*
Cc1c(Nc2ncccc2C(=O)O)cccc1C(F)(F)F,17%,?,-5%,0%,10%,19µM*
COc1ccc(/C=C/C(=O)c2ccc(Cl)s2)cc1O,?,?,-12%,-5%,6%,1.1µM*
CCC(=O)Nc1nc2ccc([N+](=O)[O-])cc2s1,-5%,-1%,.,20%,3%,-18%
O=[N+]([O-])c1ccccc1COc1ccc(Cl)c2cccnc12,?,1.6µM*,.,0.63µM*,0.28µM*,0.54µM*
COc1ccc(/C=C/C(=O)Oc2ccc(C)cc2)cc1,5%,-1%,.,-3%,10%,12µM*
O=C(O)c1cccc2c1C(=O)c1ccc(-c3ccc(F)cc3F)cc1S2(=O)=O,16%,2%,.,0%,-4%,?
COc1ccc(/C=C2\SC(=S)NC2=O)cc1OS(=O)(=O)c1ccc(NC(C)=O)cc1,-19%,-7%,18%,-1%,-2%,27µM*
Cc1ccc(CN(Cc2ccco2)C(=O)COc2ccccc2C)cc1,.,.,-13%,.,.,-19%
CC(=O)c1cccc(NC(=O)c2cccc(S(=O)(=O)N3CCOCC3)c2)c1,?,2%,.,8%,1%,0%
CCCCOc1ccc(-c2cc(C(=O)NNC(=S)NCC)c3ccccc3n2)cc1,?,?,3.2µM*,?,?,0.076µM*
CC1=NN(C(C#N)c2ccc(F)cc2)C(c2ccccc2)C1 (configuration not stated),7%,0%,.,-2%,13%,-1%
CC1=NN(c2ccccc2)C(=O)/C1=C\c1sccc1C,?,4%,.,-5%,-2%,7.6µM*
COc1ccc(/C=C2\SC(=S)N(CCCC(=O)N3CCCCC3CCO)C2=O)cc1 (configuration not stated),?,-14%,.,-17%,-12%,17µM*
Cc1cc(C)nc(N/N=C/c2ccccc2OCc2ccc(Br)cc2)n1,?,-5%,13µM*,14%,15%,?
Cc1ccc(OCc2cc(C(=O)N(C)CCc3ccccn3)no2)cc1C,?,10%[9.26 µM],.,?,3.5µM*,13µM*
COc1ccc(C(CC(=O)O)c2ccc3c(c2)OCO3)cc1 (configuration not stated),6%,0%,.,-2%,-6%[1.84 µM],3%
C/C=C(/C)C(=O)Nc1cccc(C2=NOC3(C2)C[C@@H](C(N)=O)N(C(=O)/C=C/CC)C3)c1 (some centres not stated),-12%,1%,.,2%,-3%,-1%
SMILES,ELG1 repair inh,ELG1 genotoxic,SMN2 splice up,NPC1 prom act,Rab9 prom act,FLuc counter
C/C(=N\NC(=O)COc1ccccc1-c1ccccc1)c1ccccn1,?,?,-58%,-17%,-24%,-6%
COc1ccc(NC(=O)c2cc3cc(OC)ccc3oc2=N)cc1,7%,10%,-22%,9%,-1%,9.5µM*
CCCc1cc(N2CCN(c3ccccc3F)CC2)n2cnnc2n1,.,.,-38%,.,.,1%
COc1cc(/C=N/N=C(N)N)ccc1OCc1ccc(Cl)cc1,?,9.2µM*,21%,?,?,3µM*
CN(CC(=O)Nc1ccc(F)cc1)C(=O)COC(=O)C1=COCCO1,19%,-6%,.,1%,-4%,-1%
COc1ccc(/C=C/c2c(-c3ccc(OC)cc3)oc(=O)c3cc(OC)c(OC)cc23)cc1,5.8µM*,0%,.,.,.,.
CC1CCN(C(=O)CCc2nnc(-c3ccccc3)o2)CC1,?,?,.,?,?,15µM*
COc1cc([N+](=O)[O-])ccc1N1C(=O)C2C3C=CC(C4CC34)C2C1=O (configuration not stated),-6%,-3%,-14%,-10%,0%,13µM*
Cc1cc(C(=O)OCC(=O)Nc2cc(Cl)ccc2C)c(C)o1,25%,4%,.,1%,3%,-1%
Cc1ccc(CNC(=O)COC(=O)CCC(=O)c2cccs2)cc1,5%,2%,13%,3%,1%,?
CN(c1ccccc1)S(=O)(=O)c1cccc(C(=O)NCC(=O)Nc2ccc(F)c(F)c2F)c1,?,-4%,.,.,.,.
CSc1ccc(CNC(=O)c2ccc(NC(=O)c3nsc4ccccc34)cc2)cc1,.,.,.,.,.,6µM*
COc1cccc(CNc2ccc3[nH]c(=O)[nH]c3c2)c1OCc1ccccc1F,9.2µM*,-10%,.,2%,5%,0%
CC(=O)Nc1cccc(NC(=O)c2ccc3[nH]c(C)c(C)c3c2)c1,?,8%,.,1%,27%,11µM*
CCOc1ccc2[nH]c3c(N4CCc5ccccc5C4)ncnc3c2c1,18µM*,-15%,.,-27%,-20%,?
CC(C)CCNC(=O)c1cc(-c2ccc(Br)s2)nc2ccccc12,.,.,-3%,.,.,-15%
Cc1ccc(C(=O)O/N=C(\N)c2ccc(Br)cc2)cc1C,?,16µM*,-11%,13%,18%,?
O=C(Cc1ccc(Cl)cc1)Nc1cccc(C(=O)Nc2ccccc2C(=O)O)c1,?,1%,.,-4%,-7%,-19%
Nc1cccc(-c2cn3cccnc3n2)c1,24%,2%,7%,5%,25%,-19%
Cc1ccc(-n2c(=O)c3c(cnn3C)n(Cc3ccccc3F)c2=O)cc1,.,.,3%,.,.,-9%
O=C(COc1ccc2c(c1)CCC2)NCc1cccc(Cl)c1,10%,-3%,.,-3%,-4%,-9%
Cc1ccc(CNC(=O)c2ccc(Cn3cc(-c4ccc(C)cc4)nc3-c3ccncc3)cc2)cc1,?,?,.,?,2.8µM*,11µM*
Cc1ccc(Nc2nc(-c3ccccc3)nc3ccccc23)cc1,.,.,.,.,.,0%
